{"source": "PubChem BioAssay AID485", "about": "(The Scripps Research Institute Molecular Screening Center, 2006)", "note": "Hit rate of the full screen: of about 170,000 compounds, about 460 (0.27%) were called active. What follows is part of a selection rich in actives, with near analogues and random picks from the rest. A number with no mark means an inactive call.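 How the source made its calls: active means inhibition above the plate cutoff, the mean inhibition of test wells on that plate plus 3 SD (cut at about 28% in these data); inactive means the rest.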"}
{"target": "Sphingosine 1-phosphate receptor 3 (Homo sapiens) (UniProt Q99500)", "sequence (Q99500 whole entry, looked up)": "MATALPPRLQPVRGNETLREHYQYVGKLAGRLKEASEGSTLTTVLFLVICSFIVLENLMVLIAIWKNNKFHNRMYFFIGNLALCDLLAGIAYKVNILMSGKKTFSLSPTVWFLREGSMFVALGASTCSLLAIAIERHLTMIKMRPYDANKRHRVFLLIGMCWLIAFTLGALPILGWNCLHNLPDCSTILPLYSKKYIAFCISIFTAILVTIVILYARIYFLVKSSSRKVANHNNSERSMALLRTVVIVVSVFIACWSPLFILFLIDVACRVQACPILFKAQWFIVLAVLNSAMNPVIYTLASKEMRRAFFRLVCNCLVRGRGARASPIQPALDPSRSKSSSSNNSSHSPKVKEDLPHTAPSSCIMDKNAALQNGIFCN", "experiment": "inhibition of S1P-stimulated S1P3 activation – cell-based, primary screen (AID 485);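 further: cells challenged with S1P at its EC80 of 0.8 µM; blue over green emission ratio from cleaved BLA substrate after 4 h stimulation; 0% = S1P-stimulated wells and 100% = unstimulated DMSO-only wells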", "conditions": "CHO S1P3 NFAT-BLA reporter, FRET fluorescence, antagonist mode; at 4.98 µM; active compounds read high"}
{"smiles": "CCNc1nc(Oc2ccc(C(=O)OC)cc2)nc(N2CCOCC2)n1", "inhibition": "-9.79%"}
{"smiles": "Cc1ccc(NC(=O)Nc2cc(-c3ccccc3)nn2C)cc1Cl", "inhibition": "6.92%"}
{"smiles": "Brc1ccc(-c2nn[nH]n2)cc1", "inhibition": "-7.13%"}
{"smiles": "COc1ccc(C)cc1NC(=O)C(OC(=O)c1cccc(S(=O)(=O)N(C)c2ccccc2)c1)c1ccccc1", "note": "(configuration not stated)", "inhibition": "-3.14%"}
{"smiles": "Cn1c(-c2ccc(C(=O)c3ccccc3)s2)nc2ccccc21", "inhibition": "59.9% (active)"}
{"smiles": "CCOC(=O)C1=C(C)N=C2c3ccccc3C(=O)C2C1c1ccc(Br)cc1", "note": "(configuration not stated)", "inhibition": "60% (active)"}
{"smiles": "S=C(NCCc1ccccc1)NCC1CCCO1", "note": "(configuration not stated)", "inhibition": "29.2% (active)"}
{"smiles": "CCC(C)(C)NC(=O)CN(Cc1cccs1)C(=O)CNS(=O)(=O)c1ccc(F)cc1", "inhibition": "-2.83%"}
{"smiles": "CCn1ccnc1CN1CCCC(C(=O)c2ccc3c4c(cccc24)CC3)C1", "note": "(configuration not stated)", "inhibition": "-14.3%"}
{"smiles": "C=CCOC(=O)C1=C(C)N=C2SCCC(=O)N2C1/C=C/c1ccccc1OC", "note": "(configuration not stated)", "inhibition": "-1.87%"}
{"smiles": "S=C(NCc1ccco1)Nc1ccc2c(c1)OCCO2", "inhibition": "-9.96%"}
{"smiles": "N#C/C(=C/c1ccc(-c2ccccc2[N+](=O)[O-])o1)C(=O)NCCN1CCCCC1", "inhibition": "-1.3%"}
{"smiles": "CCC(=O)NC(=Nc1nc2ccccc2s1)NC(=O)CC", "inhibition": "84.7% (active)"}
{"smiles": "N#CCCCn1c(O)c(N=NC(=O)C(O)c2ccccc2)c2ccccc21", "note": "(configuration not stated)", "inhibition": "5.47%"}
{"smiles": "Cc1c(CN2CCCCC2)c(O)n(CCO)c(=O)c1C#N", "inhibition": "-12.4%"}
{"smiles": "Cc1cccc2c1N(CCOc1ccccc1)C(=O)C2=O", "inhibition": "-6.34%"}
{"smiles": "CCOC(=O)C1=C(C)NC(C)=C(C(=O)OCC)C1c1ccccn1", "inhibition": "-28.6%"}
{"smiles": "COc1ccc(CCNC2=CC(=O)CC(C)(C)C2)cc1", "inhibition": "-7.01%"}
{"smiles": "CN(C)CCCN(Cc1cc2cc3c(cc2[nH]c1=O)OCCO3)C(=O)NC1CCCCC1", "inhibition": "-12.8%"}
{"smiles": "NS(=O)(=O)c1ccc(CNC(=O)c2cnccn2)cc1", "inhibition": "-4%"}
{"smiles": "Cc1c(NC(=O)CSc2nnnn2-c2ccc(C(=O)O)cc2)c(=O)n(-c2ccccc2)n1C", "inhibition": "7.84%"}
{"smiles": "O=C(NCc1nnc(SCC(=O)N2CCCc3ccccc32)o1)c1ccccc1F", "inhibition": "-7.71%"}
{"smiles": "O=C(NCC(c1cccs1)N1CCOCC1)c1cc(-c2ccccn2)nc2ccccc12", "note": "(configuration not stated)", "inhibition": "-2.5%"}
{"smiles": "O=[N+]([O-])c1ccc(F)cc1Oc1nc(-c2cccnc2)nc2ccccc12", "inhibition": "4.41%"}
{"smiles": "CN(C)/C=C(/C(=O)c1ccc(Cl)c(Cl)c1)c1nnnn1-c1ccccc1", "inhibition": "1.6%"}
{"smiles": "CCCCC(=O)NCc1ccc(F)cc1", "inhibition": "6.82%"}
{"smiles": "CCC(C)N(C(=O)COC(=O)C1C(C(=O)OC)=C(C)NC(C)=C1C(=O)OC)C1CCS(=O)(=O)C1", "note": "(configuration not stated)", "inhibition": "-2.76%"}
{"smiles": "O=C(CCCl)Nc1ccc(S(=O)(=O)NCc2ccco2)cc1", "inhibition": "-8.65%"}
{"smiles": "O=C(NCCCNc1ccc([N+](=O)[O-])cc1Cl)c1ccccc1F", "inhibition": "-0.7%"}
{"smiles": "CCOc1ccc(/C=C2\\SC(=S)N(NC(=O)c3ccncc3)C2=O)cc1OC", "inhibition": "6.85%"}
{"smiles": "Cc1ccc(NC(=O)CN(C)CC(=O)Nc2cccc(F)c2)cc1[N+](=O)[O-]", "inhibition": "29.9% (active)"}
{"smiles": "CC12CN3CCN(CC(C3)/C1=N\\NC(=O)c1ccccc1N)C2", "inhibition": "-5.45%"}
{"smiles": "CN1C=CC=C/C1=C1\\SC(=S)N(Cc2ccccc2)C1=O", "inhibition": "-8.73%"}
{"smiles": "Cc1ccc(NC(=O)C/C(N)=N/O)cc1Cl", "inhibition": "-2.94%"}
{"smiles": "COC(=O)N(NC(=O)C(O)(C(C)C)C(C)C)c1ccccc1", "inhibition": "11%"}
{"smiles": "Cc1ccc(CN(C)CC(=O)Nc2cccc([N+](=O)[O-])c2)o1", "inhibition": "-19.1%"}
{"smiles": "CCN(CC)CCN(C(=O)c1ccc(N2C(=O)CCC2=O)cc1)c1nc2cc3c(cc2s1)OCO3", "inhibition": "-4.37%"}
{"smiles": "O=C(NNS(=O)(=O)Cc1ccccc1)c1ccc([N+](=O)[O-])cc1", "inhibition": "-6.72%"}
{"smiles": "O=C(N/N=C/c1ccc([N+](=O)[O-])o1)c1cccc(S(=O)(=O)N2CCOCC2)c1", "inhibition": "8.39%"}
{"smiles": "COCCCNC(=O)Cn1c(=O)n(Cc2ccccc2Cl)c(=O)c2cc(OC)c(OC)cc21", "inhibition": "-15.6%"}
{"smiles": "CC(C)Cc1nnc(NC(=O)CCC(=O)Nc2ccc3cn[nH]c3c2)s1", "inhibition": "-0.32%"}
{"smiles": "Nc1ccc(SCCN2C(=O)c3ccccc3C2=O)cc1", "inhibition": "91.7% (active)"}
{"smiles": "O=C(Nc1ccccc1)Nc1nc2ccccc2s1", "inhibition": "6.66%"}
{"smiles": "O=C(Nc1cccc2c1N(C(=O)c1ccco1)CCC2)c1ccco1", "inhibition": "-8.57%"}
{"smiles": "COc1cccc(Nc2nnc(SCC(=O)N3CC(=O)Nc4ccccc43)s2)c1", "inhibition": "1.32%"}
{"smiles": "O=Cc1ccc(OCc2cn3ccccc3n2)cc1", "inhibition": "-13.1%"}
{"smiles": "O=C(NCc1ccco1)C1CCCN1S(=O)(=O)c1ccccc1C(F)(F)F", "note": "(configuration not stated)", "inhibition": "5.85%"}
{"smiles": "COc1ccccc1C(=O)NNC(=O)c1ccc(NC(=O)c2ccccc2)cc1", "inhibition": "-4.89%"}
{"smiles": "CCOC(=O)C1=C(C)NC(=O)NC1c1ccccc1", "note": "(configuration not stated)", "inhibition": "-9.13%"}
{"smiles": "CCN(CC)C(=O)C(=O)c1cn(CC(=O)NCc2ccc3c(c2)OCO3)c2ccccc12", "inhibition": "1.34%"}
{"smiles": "Cc1cccc(-n2ncc3c(N4CCc5ccccc54)ncnc32)c1", "inhibition": "84.3% (active)"}
{"smiles": "CCC(=O)/C=C1\\Sc2ccccc2N1CC", "inhibition": "1.3%"}
{"smiles": "O=C(Nc1ccc(N2CCOCC2)nc1)c1c(F)cccc1F", "inhibition": "6.79%"}
{"smiles": "CCOC(=O)C1=NOC(Cn2cc(C(C)=O)c(=O)[nH]c2=O)C1", "note": "(configuration not stated)", "inhibition": "-0.07%"}
{"smiles": "CC(C)Oc1ccc(CCC(=O)NNC(=S)NCc2ccccc2)cc1", "inhibition": "11.1%"}
{"smiles": "O=C(NNC(=O)c1ccccc1[N+](=O)[O-])Nc1ccccc1C(F)(F)F", "inhibition": "-5.24%"}
{"smiles": "COc1ccc(-n2ncc3c(N4CCc5ccccc54)ncnc32)cc1", "inhibition": "13.4%"}
{"smiles": "CN1C(=O)/C(=N/OC(=O)c2ccccc2Br)c2ccccc21", "inhibition": "-12.3%"}
{"smiles": "CCOc1cnc(-c2c(-c3ccccc3Cl)noc2C)o1", "inhibition": "-6.23%"}
{"smiles": "Nc1ccccc1Sc1cc(Cl)nnc1Cl", "inhibition": "1.23%"}
{"smiles": "CSc1ccc(CN(C)CC(=O)NCc2ccc(F)cc2)cc1", "inhibition": "30.2% (active)"}
{"smiles": "COc1ccc(N=C(C)c2sc3ccccc3c2O)cc1", "inhibition": "6.44%"}
